Measured values as given in PubChem BioAssay (NCATS).
The source made the active and inactive calls. Calls come from the whole dose curve; as a rule, active = well fitted cell-killing curve with a large enough effect; inconclusive = small, poorly fitted or top-dose-only effect; inactive = flat fitted curve, though single readings scatter.

Experiment: Cell Viability - LYMP1-002 - Assay at 24 hr (AID 993)
Details: LYMP1-002 lymphoblastoid cells viability; series mostly up to 92.2 µM
From the text: NIH Chemical Genomics Center [NCGC]
NIH Molecular Libraries Screening Centers Network [MLSCN]
National Institutes of Environmental Health Sciences [NIEHS]
National Toxicology Program [NTP]
We have developed a 1536-well cell-based assay for quantitative high throughput screening (qHTS) against a number of cell lines to determine in vitro cytotoxicity of small molecules. This particular assay uses a human lymphoblastoid cell line (LYMP1-002) purchased from Coriell Institute for Medical Research.
NCGC Assay Protocol Summary:
The CellTiter-Glo luminescent cell viability assay (Promega) is a homogeneous method to measure the number of viable cells in culture. The end point readout of this assay is based on quantitation of intracellular ATP, an indicator of metabolic activity, using the luciferase reaction. Luciferase catalyzes the oxidation of beetle Luciferin to oxyluciferin and light in the presence of ATP. The luminescent signal is proportional to amount of ATP present.
Using the CellTiter-Glo luminescent cell viability assay, the amount of cellular ATP was measured in the lymphoblastoid cell line with complete culture medium following compound treatment for 24 hours. The assay was performed in opaque white Kalypsys 1536-well plates. In the screen, tetraoctylammonium bromide was used as positive control. Library compounds were measured for their ability to cause acute toxicity in the cell line, as reflected by a decrease in intracellular ATP levels, in a concentration-dependent manner. […] AC50 values were determined from concentration-response data modeled with the standard Hill equation.
qHTS protocol for CellTiter Glo lymphoblastoid cellular assay
[Step] [Parameter] [Value] [Description]
1. Reagent; 5 uL; 2500 lymphoblastoid cells/well
2. Time; 5 hr; 37 C incubation
4. Controls; 23 nL; Tetraoctylammonium bromide 6.4pM to 92 uM
5. Time; 24 hr; 37 C incubation
6. Reagent; 5 uL; CellTiter Glo reagent
7. Time; 30 min; Room Temperature
8. Detection; Luminescence; Viewlux plate reader
Keywords: cell viability, cytotoxicity, lymphoblastoid cell line, luminescence, NTPHTS, NTPHTS_NCGC, NIEHS, DSSTox, MLSMR, MLSCN, NIH Roadmap, qHTS, NCGC
For Cc1ccc(-c2cc(C(F)(F)F)nn2-c2ccc(S(N)(=O)=O)cc2)cc1, the outcome was “inactive”.
In the case of NCCS(=O)(=O)O, the outcome is reported as “inactive”.
For Cc1cn([C@H]2C=C[C@@H](CO)O2)c(=O)[nH]c1=O, the outcome was “inactive”.
In the case of COc1ccc2[nH]cc(CCNC(C)=O)c2c1, the outcome is reported as “inactive”.
For Cn1c(=O)c2c(ncn2C)n(C)c1=O, the outcome was “inactive”.
In the case of Nc1ccn([C@H]2CC[C@@H](CO)O2)c(=O)n1, the outcome is reported as “inactive”.
With O=c1[nH]cc(F)c(=O)[nH]1 the outcome was “inactive”.
With CC(COc1ccccc1)N(CCCl)Cc1ccccc1 (stereo not given) the outcome was “inactive”.
For Nc1c2c(nc3ccccc13)CCCC2, the outcome was “inactive”.
For Cn1c(=O)c2[nH]cnc2n(C)c1=O, the outcome was “inactive”.
In the case of COc1ccc2c(c1)c(CC(=O)O)c(C)n2C(=O)c1ccc(Cl)cc1, the outcome is reported as “inactive”.
For CCC1(c2ccccc2)C(=O)NCNC1=O, the outcome was “inactive”.
With N[C@@H](Cc1c[nH]c2ccc(O)cc12)C(=O)O the outcome was “inactive”.
For CC(C)NCC(O)c1ccc(O)c(O)c1 (stereo not given), the outcome was “inactive”.
In the case of NS(=O)(=O)c1cc2c(cc1Cl)NCNS2(=O)=O, the outcome is reported as “inactive”.
For Cc1cn([C@H]2C[C@H](N=[N+]=[N-])[C@@H](CO)O2)c(=O)[nH]c1=O, the outcome was “inactive”.
For COc1ccc(CCN(C)CCCC(C#N)(c2ccc(OC)c(OC)c2)C(C)C)cc1OC (stereo not given), the outcome was “inactive”.
With CC(C)C(=O)Nc1ccc([N+](=O)[O-])c(C(F)(F)F)c1 the outcome was “inactive”.
In the case of Clc1ccc(C(c2ccccc2Cl)C(Cl)Cl)cc1 (stereo not given), the outcome is reported as “inactive”.
For O=c1c(-c2ccc(O)cc2)coc2cc(O)cc(O)c12, the outcome was “inactive”.
